# Laboratory results taken from PubChem BioAssay.
# Active and inactive are the calls of the source. Unless noted, the rule behind the calls is not given here.
# Experiments:
# [1] = resazurin metabolic signal in HepG2 cells – cell-based, resazurin fluorescence, 24 h, PK04 Diversity Set, profiling panel (AID 1172); conditions: HepG2 viability, higher = more signal
# [2] = budding yeast growth changes without added modifier – OD600, strain BY4716, 24 h, basal condition, primary screen (AID 1173); conditions: S. cerevisiae BY4716 growth, OD600, 24 h; higher = more signal, called active from +8 up or from −8 down
# [3] = viability profiling in MM1S myeloma cells – cell-based, resazurin fluorescence, basal, 24 h, PK04 Diversity Set, profiling panel (AID 1174); conditions: higher = more signal, called active from +8 up or from −8 down;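 note: MM1S multiple myeloma cell line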
# [4] = target: Dihydroorotate dehydrogenase (quinone), mitochondrial (Plasmodium falciparum (isolate 3D7)) (UniProt Q08210); test: inhibition of P. falciparum DHODH – biochemical, C-terminal His tag, absorbance 600 nm, primary screen (AID 1175); conditions: PfDHODH enzyme, DCIP absorbance 600 nm; higher = more signal, called active from +8 up or from −8 down;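 note: recombinant parasite enzyme with a five histidine tag at its C terminus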
# [5] = inhibition of PAO1 biofilm formation – strain PAO1, LB-PBS medium, absorbance 600 nm, primary screen (AID 1176); conditions: P. aeruginosa PAO1 growth/biofilm, A600, 12 h; higher = more signal
# [6] = growth modulation of vineyard yeast isolate – strain RM11-1a, OD600, basal, 24 h, primary screen (AID 1177);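 note: cultures grown under basal conditions with no added stressor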; conditions: S. cerevisiae RM11-1a growth, OD600, 24 h; higher = more signal, called active from +8 up or from −8 down
# [7] = growth of efflux-deficient E. coli DRC39 – strain DRC39, OD650, 24 h, E. coli filamentation inducers, primary screen (AID 1178);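 note: growth measured as culture turbidity by optical density at 650 nm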; conditions: E. coli DRC39 acrAB, higher = more signal, called active from +8 up or from −8 down
# [8] = growth of efflux-deficient E. coli DRC39 – strain DRC39, OD650, 48 h, E. coli filamentation inducers, primary screen (AID 1179);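 note: screen aims at cell division blockers that make cells filament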; conditions: E. coli DRC39 delta-acrAB growth, higher = more signal, called active from +8 up or from −8 down
# [9] = viability profiling in RPMI8226 myeloma cells – cell-based, resazurin fluorescence, basal, 24 h, PK04 Diversity Set, profiling panel (AID 1180); conditions: higher = more signal;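 note: RPMI8826 multiple myeloma cell line at 5000 cells per well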
# [10] = target: E3 ubiquitin-protein ligase XIAP (Homo sapiens) (UniProt P98170); test: small molecules binding XIAP protein – biophysical, small-molecule microarray, fluorescence 635 nm, primary screen (AID 1181); conditions: higher = more signal;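 note: score merges 667 nm emission and signal to noise over triplicate slides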
# [11] = test system: XIP peptide (Xip251-270) binding; test: XIP fragment 251-270 binding compounds – biochemical, small-molecule microarray, fluorescence 635/667 nm, 0.1 µg/mL protein, primary screen (AID 1182); conditions: fluorescent protein binding, 635 nm, higher = more signal, called active from +8 up or from −8 down
# [12] = test system: XIP peptide (Xip251-270); test: compounds binding XIP fragment 251-270 – biochemical, small-molecule microarray, fluorescence 635/667 nm, 0.5 µg/mL protein, primary screen (AID 1183); conditions: fluorescence 635 nm, higher = more signal
# [13] = blood-stage malaria parasite viability loss – strain 3D7, DAPI fluorescence, 100 nL, primary screen (AID 1184);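 note: parasites grown inside human red blood cells in medium with human serum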; conditions: P. falciparum 3D7 growth, 3 d, higher = more signal
# [14] = target: Homeobox protein Hox-A13 (Mus musculus) (UniProt Q62424); test: disruptors of Hoxa13 oligonucleotide interaction – biochemical, fluorescence polarization, labeled oligonucleotide, primary screen (AID 1185); conditions: Hoxa13:DNA binding, 15 min, higher = more signal, called active from +8 up or from −8 down
# [15] = blockers of DNA damage checkpoint Chk1 activation – imaging, HeLa, hydroxyurea, phospho-Chk1 antibody, percent positive cells, primary screen (AID 1186); conditions: hydroxyurea-induced phospho-Chk1 immunofluorescence imaging, higher = more signal
# [16] = blockers of DNA damage checkpoint Chk1 activation – imaging, HeLa, hydroxyurea, phospho-Chk1 nuclear intensity, primary screen (AID 1187); conditions: hydroxyurea-induced phospho-Chk1 immunofluorescence imaging, higher = more signal
# Homeobox protein Hox-A13 (Mus musculus), sequence (Q62424 whole entry, looked up): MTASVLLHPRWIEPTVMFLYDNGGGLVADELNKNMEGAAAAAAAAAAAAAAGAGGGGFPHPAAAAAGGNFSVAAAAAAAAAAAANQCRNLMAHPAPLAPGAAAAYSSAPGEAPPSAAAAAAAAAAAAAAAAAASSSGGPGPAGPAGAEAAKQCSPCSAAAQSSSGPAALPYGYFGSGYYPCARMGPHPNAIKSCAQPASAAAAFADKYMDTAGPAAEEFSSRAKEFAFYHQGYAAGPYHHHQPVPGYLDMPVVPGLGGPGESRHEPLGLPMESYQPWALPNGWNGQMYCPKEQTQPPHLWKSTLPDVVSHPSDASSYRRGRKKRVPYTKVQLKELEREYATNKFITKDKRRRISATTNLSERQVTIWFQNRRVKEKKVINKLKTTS
# E3 ubiquitin-protein ligase XIAP (Homo sapiens), sequence (P98170 whole entry, looked up, the tested form may be a part): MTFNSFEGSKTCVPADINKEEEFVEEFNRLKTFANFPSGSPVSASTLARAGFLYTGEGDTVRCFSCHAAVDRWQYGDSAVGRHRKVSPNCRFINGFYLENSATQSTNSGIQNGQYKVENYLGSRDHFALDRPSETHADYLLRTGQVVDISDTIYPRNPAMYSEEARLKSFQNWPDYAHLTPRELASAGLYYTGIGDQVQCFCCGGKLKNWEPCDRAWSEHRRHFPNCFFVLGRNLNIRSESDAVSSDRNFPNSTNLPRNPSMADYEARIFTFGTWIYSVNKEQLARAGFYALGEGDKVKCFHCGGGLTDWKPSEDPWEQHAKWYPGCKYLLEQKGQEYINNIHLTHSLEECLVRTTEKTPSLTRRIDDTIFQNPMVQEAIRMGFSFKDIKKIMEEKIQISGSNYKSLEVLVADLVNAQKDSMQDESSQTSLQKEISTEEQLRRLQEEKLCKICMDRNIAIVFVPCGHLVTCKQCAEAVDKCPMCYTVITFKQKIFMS
# Dihydroorotate dehydrogenase (quinone), mitochondrial (Plasmodium falciparum (isolate 3D7)), sequence (Q08210 whole entry, looked up): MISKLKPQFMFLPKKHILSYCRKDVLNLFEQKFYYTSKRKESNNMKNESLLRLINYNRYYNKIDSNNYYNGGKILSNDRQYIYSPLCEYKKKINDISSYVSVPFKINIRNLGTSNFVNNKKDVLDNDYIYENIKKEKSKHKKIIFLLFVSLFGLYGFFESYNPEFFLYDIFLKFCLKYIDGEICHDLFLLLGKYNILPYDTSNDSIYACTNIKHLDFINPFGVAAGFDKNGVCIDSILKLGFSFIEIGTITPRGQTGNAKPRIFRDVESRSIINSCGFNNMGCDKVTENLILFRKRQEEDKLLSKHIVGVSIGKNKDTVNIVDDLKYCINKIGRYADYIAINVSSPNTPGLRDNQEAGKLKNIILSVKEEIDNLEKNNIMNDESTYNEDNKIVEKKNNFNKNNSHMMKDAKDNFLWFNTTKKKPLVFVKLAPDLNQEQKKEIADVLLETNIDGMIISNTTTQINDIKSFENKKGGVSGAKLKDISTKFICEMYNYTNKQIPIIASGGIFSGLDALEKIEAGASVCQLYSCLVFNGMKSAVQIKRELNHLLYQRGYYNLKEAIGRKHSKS
SMILES,z-score [1],z-score [2],z-score [3],composite z-score [4],z-score [5],z-score [6],z-score [7],z-score [8],z-score [9],composite z-score [10],composite z-score [11],composite z-score [12],z-score [13],z-score [14],z-score [15],z-score [16]
COCCOC(=O)N1C(=O)[C@@]2(c3cc(C#CC4(O)CCCCCC4)ccc31)[C@H](C(=O)Nc1nc3ccccc3s1)[C@H]1C(=O)O[C@H](c3ccccc3)[C@H](c3ccccc3)N1[C@@H]2c1ccc(OCCO)cc1,-0.0451,1.16 (inactive),-0.584 (inactive),0.901 (inactive),2.69 (inactive),3 (inactive),-0.451 (inactive),-0.976 (inactive),-0.523,0.0073,-0.148 (inactive),0.712,-1.71,0.447 (inactive),-0.086 (inactive),-0.0454 (inactive)
O=C(CS)NCCCCCNC(=O)[C@@H]1C[C@@H]2C(=O)NCC(=O)N2[C@@H]1c1cccc(OCCO)c1,-0.28,-1.01 (inactive),0.648 (inactive),-0.61 (inactive),0.752 (inactive),-2.63 (inactive),1.95 (inactive),2.01 (inactive),0.847,-0.103,1.96 (inactive),0.343,0.082,-3.25 (inactive),-0.128 (inactive),0.361 (inactive)
COc1ccc(C(=O)Nc2ccc(CN3C(=O)[C@]4(O[C@H](CC(=O)N5CCC[C@H]5CO)[C@@H]([Si](C)(C)c5ccc(OC)cc5)[C@@H]4C)c4ccccc43)cc2)cc1,-1.79,0.082 (inactive),-2.05 (inactive),-2.56 (inactive),0.0245 (inactive),0.557 (inactive),-0.0895 (inactive),-0.381 (inactive),-4.49,-0.361,0.731 (inactive),0.76,0.0279,-2.62 (inactive),0.303 (inactive),0.493 (inactive)
O=C1C2C=CC(C(O)c3ccc(-c4ccccc4)s3)N(Nc3ccccc3)C2C(=O)N1c1ccccc1 (centres undefined),0.809,-2.18 (inactive),-0.171 (inactive),0.569 (inactive),0.282 (inactive),0.119 (inactive),-0.172 (inactive),0.7 (inactive),0.428,0.59,0.57 (inactive),0.769,-0.657,-1.07 (inactive),0.484 (inactive),0.251 (inactive)
CCCNC(=O)[C@@]1(Sc2ccc(C)cc2)CC(=O)N(Cc2ccccc2C(F)(F)F)[C@@H]1c1ccc(CO)cc1I,-0.103,-3.06 (inactive),-2.54 (inactive),-0.469 (inactive),0.298 (inactive),-1.68 (inactive),0.044 (inactive),-0.478 (inactive),-2.15,-0.181,-0.163 (inactive),0.704,-1.69,-1.3 (inactive),-0.104 (inactive),0.0829 (inactive)
C=CCC(OC(C)=O)[C@@H]1[C@@H](N(Cc2cc3ccccc3o2)C(=O)Cc2ccc(OC)cc2)c2cc(OCCCO)ccc2N1C(=O)c1ccc2ccccc2c1 (some centres undefined),-1.5,-0.256 (inactive),-0.0928 (inactive),0.164 (inactive),-0.227 (inactive),-0.226 (inactive),-0.629 (inactive),-1.05 (inactive),-0.516,0.0374,0.0999 (inactive),0.167,-2.47,-1.6 (inactive),0.556 (inactive),0.877 (inactive)
CCOC(=O)C[C@H]1[C@H](OC(=O)c2ccc(C(=O)c3ccccc3)cc2)[C@@H](NC(=O)c2ccccc2)c2cc(OCCCO)ccc2N1C(=O)c1ccccc1,-0.529,0.783 (inactive),-0.224 (inactive),-0.206 (inactive),0.137 (inactive),0.144 (inactive),0.158 (inactive),0.293 (inactive),0.247,-0.0152,-0.492 (inactive),0.59,-0.263,-1.19 (inactive),0.743 (inactive),0.943 (inactive)
CCOC(=O)C1=CC[C@@H](c2ccc(C(F)(F)F)cc2)N(S(=O)(=O)c2ccc(C)cc2)[C@H]1c1ccccc1,-0.333,0.062 (inactive),-2.34 (inactive),-0.296 (inactive),-0.0601 (inactive),-0.258 (inactive),-0.604 (inactive),-0.126 (inactive),-5.04,-0.278,0.544 (inactive),0.762,-2.02,0.759 (inactive),0.0487 (inactive),-0.516 (inactive)
CCCC1(C(=O)OC)C=C2C(=C(c3ccccc3)C(=O)C2C)CN1 (centres undefined),-0.913,0.629 (inactive),-1.85 (inactive),-1.68 (inactive),0.246 (inactive),-0.0834 (inactive),-0.0785 (inactive),-0.181 (inactive),-0.77,0.192,0.774 (inactive),0.871,-0.105,-8.64 (active),-0.323 (inactive),-0.277 (inactive)
O=C1C2C=CC(C(O)COCc3ccccc3)N(Nc3ccc([N+](=O)[O-])cc3)C2C(=O)N1c1ccccc1 (centres undefined),0.0505,0.858 (inactive),0.391 (inactive),-0.262 (inactive),0.589 (inactive),0.498 (inactive),0.24 (inactive),0.613 (inactive),0.948,0.0604,-0.183 (inactive),-0.006,-1.2,-3.13 (inactive),0.0045 (inactive),0.54 (inactive)
CCOC(=O)C[C@H]1[C@H](OC(=O)c2cc3ccccc3oc2=O)[C@@H](NC(=O)CC(C)C)c2cc(OCCCO)ccc2N1C(=O)c1ccccc1,-0.683,-1.9 (inactive),0.338 (inactive),-2.94 (inactive),-1.39 (inactive),-0.544 (inactive),1.94 (inactive),1.08 (inactive),-0.0988,-0.117,-0.131 (inactive),0.495,-1.89,-1.53 (inactive),-0.315 (inactive),0.0139 (inactive)
COC(=O)c1c(CC[C@@H](CO)NC(=O)NCCc2c[nH]c3ccccc23)oc(C(=O)Cc2ccccc2)c1C(=O)OC,1.35,-1.46 (inactive),1.31 (inactive),-2.63 (inactive),-0.771 (inactive),-0.731 (inactive),1.04 (inactive),0.733 (inactive),0.861,-0.406,1.4 (inactive),0.713,-0.0066,-6.54 (inactive),-0.216 (inactive),-0.098 (inactive)
O=C(NCCN1CCOCC1)[C@@H]1c2ccccc2C(=O)N(Cc2cc(C(F)(F)F)cc(C(F)(F)F)c2)[C@H]1c1ccc(CO)cc1,-0.731,0.164 (inactive),0.0896 (inactive),0.434 (inactive),0.224 (inactive),0.842 (inactive),1.06 (inactive),0.321 (inactive),0.0838,-0.242,0.532 (inactive),0.304,-1.27,-4 (inactive),-0.24 (inactive),-0.268 (inactive)
COCCCNC(=O)[C@@H]1c2ccccc2C(=O)N(Cc2ccccc2OC)[C@H]1c1ccc(CO)cc1,1.13,-0.993 (inactive),1.71 (inactive),0.253 (inactive),1.23 (inactive),-0.839 (inactive),0.342 (inactive),0.261 (inactive),1.14,0.0472,0.694 (inactive),-0.0218,-1.99,-2.85 (inactive),-0.481 (inactive),-0.576 (inactive)
COC(=O)[C@@]1(Cc2ccc(OC)cc2)[C@H]2c3cc(C(=O)N(C)C)n(Cc4ccc(C(F)(F)F)nc4)c3C[C@H]2CN1C(=O)c1ccccc1,0.133,0.794 (inactive),-0.312 (inactive),-0.224 (inactive),-0.0019 (inactive),0.44 (inactive),-0.22 (inactive),-0.18 (inactive),0.27,0.333,0.233 (inactive),0.497,0.526,-3.56 (inactive),0.832 (inactive),0.858 (inactive)
[N-]=[N+]=Nc1ccccc1C[C@@]1(C(=O)N2CCCCC2)N=C(c2ccc(OCCCO)cc2)O[C@@H]1c1ccccc1N=[N+]=[N-],-0.45,-0.893 (inactive),-2.09 (inactive),-0.0853 (inactive),0.578 (inactive),1.48 (inactive),0.472 (inactive),0.208 (inactive),-3.1,-0.0102,0.973 (inactive),0.0553,-2.42,-4.67 (inactive),-0.425 (inactive),-0.286 (inactive)
Cc1c(NC(=O)/C(C#N)=C/c2cccc([N+](=O)[O-])c2)c(=O)n(-c2ccccc2)n1C,0.131,-0.701 (inactive),-1.34 (inactive),-2.58 (inactive),0.972 (inactive),-2.91 (inactive),1.48 (inactive),0.837 (inactive),0.246,0.248,0.92 (inactive),0.695,-0.413,-2.41 (inactive),-0.782 (inactive),-1.15 (inactive)
CN(C)CCCCCCNC(=O)[C@@H]1C[C@@H]2C(=O)N[C@@H](CCCC[N+](C)(C)C)C(=O)N2[C@@H]1c1ccc(O)cc1,-0.916,-0.661 (inactive),-1.07 (inactive),-1.06 (inactive),-0.0212 (inactive),-0.0569 (inactive),0.301 (inactive),0.575 (inactive),-0.746,0.0785,0.759 (inactive),0.146,1.99,-1.64 (inactive),0.702 (inactive),0.0464 (inactive)
OB1C=CCC(CCc2ccccc2)O1 (centres undefined),-0.246,-3.2 (inactive),0.506 (inactive),-0.685 (inactive),1.45 (inactive),-2.36 (inactive),2.73 (inactive),0.96 (inactive),0.23,-0.275,-1.15 (inactive),0.965,-0.355,-2.13 (inactive),-0.591 (inactive),-0.212 (inactive)
